GLA inh pH 4.5 – alpha-galactosidase A (human) inhibition, pH 4.5 | P06280 | purified enzyme, 4-MU-alpha-Gal fluorescence, pH 4.5 | activity change, negative = inhibition, % at 105 µM | 230,000 tested, under 10 active
HttQ103 aggreg – reduces HttQ103-GFP aggregates in PC12 cells | PC12 HttQ103-GFP aggregates, Acumen cytometry, 40 h | Potency, µM (doses to about 46.1 µM), hits mostly inhibitors | hit rate 1.1% among 220,000; also: nearly all actives have a fitted effect of over 60% in size
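Quantitative HTS on tebufenozide-induced (100 nM) PC12 cells stably expressing polyQ103 Huntingtin exon 1–GFP. Reduction of bright GFP aggregates, detected by laser scanning cytometry after lysis, identified actives across the titration.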
HTT ATP protect – cytoprotection in Huntington HTT-Q103 PC12 cell model; PC12 HTT-Q103 induced, cytoprotection, ATP luminescence, 40 h; Potency, µM (titrated, usually from 56.4 µM), usual class: activators; hit rate 0.14% among 230,000; also: nearly all actives have a fitted effect of over 45% in size
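PC12 cells stably carrying ecdysone-inducible Htt exon 1 (Q103)–GFP were induced with 100 nM tebufenozide (final) alongside library compounds in a dose series. Cytoprotection was scored as retained ATP by ATPlite luminescence.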
aGal spleen mod – alpha-galactosidase A (human) modulation; Potency, µM (highest dose often 80 µM), hits mostly inhibitors; hit rate 0.008% among 240,000; AID 2107; human spleen homogenate, 4MU-alpha-Gal fluorescence, 40 min
Target sequence (P06280 32-429 limits assumed): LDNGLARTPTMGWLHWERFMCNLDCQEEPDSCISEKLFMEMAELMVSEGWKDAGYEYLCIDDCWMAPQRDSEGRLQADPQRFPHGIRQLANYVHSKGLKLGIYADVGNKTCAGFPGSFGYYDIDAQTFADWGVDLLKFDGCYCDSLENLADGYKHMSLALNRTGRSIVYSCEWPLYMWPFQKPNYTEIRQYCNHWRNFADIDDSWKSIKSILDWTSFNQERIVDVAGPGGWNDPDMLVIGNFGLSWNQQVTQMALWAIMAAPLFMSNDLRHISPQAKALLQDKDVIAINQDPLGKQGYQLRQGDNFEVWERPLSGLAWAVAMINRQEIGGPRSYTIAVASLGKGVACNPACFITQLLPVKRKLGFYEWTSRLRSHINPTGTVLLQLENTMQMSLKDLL
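Human spleen homogenate (1 ug) as enzyme source, 4-methylumbelliferyl-alpha-D-galactopyranoside 1 mM final, citrate/phosphate pH 5.0 with 0.01% Tween-20. Compounds 40 min at 37C, NaOH/glycine stop; fluorescence Ex 365/Em 440, Hill-fit AC50.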
A number is an active result; . = inactive; ? = inconclusive; / = not tested or not shown; [ ] = another dose, or the depositor's remark. Only some compounds are listed: those with a hit (about 1.2% of all), similar ones and a draw of the others. Calls follow the shape of the dose curve; as a rule, active = well fitted curve in the direction sought with a large enough effect; inconclusive = small, poorly fitted or top-dose-only effect, or another doubt; inactive = no such curve, though single readings can be large; an effect the other way counts as inactive or inconclusive.

SMILES | GLA inh pH 4.5 | HttQ103 aggreg | HTT ATP protect | aGal spleen mod
O=C1NN(C(=O)Nc2ccc(Br)cc2)C(c2ccccc2)C1c1ccccc1 (configuration not stated) | / | / | / | .
Oc1ccc(Cl)cc1N=Cc1sc2ccccc2c1Cl | . | ? | 2.2µM | .
c1ccc(CN(CCN(Cc2ccccn2)Cc2ccccn2)Cc2ccccn2)nc1 | / | / | / | .
C[n+]1c2n(c3ccccc31)N=C(c1ccc(Br)cc1)CS2 | . | 31.6µM | .[10 µM] | .
CCc1c(O)nc(SCC(=O)Nc2ccccc2)n(-c2ccccc2)c1=O | . | . | . | .
C=CCc1cccc(/C=N/n2cnnc2)c1O | . | . | .[10 µM] | .
Cc1onc(-c2ccccc2Cl)c1C(=O)N1CCCCC1C(=O)O (configuration not stated) | . | . | . | .
O=C(Nc1cc(Cl)ccc1O)c1snnc1-c1ccccc1 | . | 16µM | . | .
Cc1nc2sccc2c(=O)n1N | . | . | 3.55µM | .
CC[C@H](C)[C@H](NC(=O)[C@H](CCCNC(=N)N)NC(=O)[C@@H](NC(=O)[C@H](CCCNC(=N)N)NC(=O)[C@H](CCCCN)NC(=O)[C@H](CCCNC(=N)N)NC(=O)[C@@H](NC(=O)[C@H](CC(N)=O)NC(=O)[C@@H](N)CS)[C@@H](C)O)[C@@H](C)CC)C(=O)N[C@@H](CCC(N)=O)C(=O)N[C@@H](CCCNC(=N)N)C(=O)NCC(=O)N1CCC[C@H]1C(=O)NCC(=O)N[C@@H](CCCNC(=N)N)C(=O)N[C@@H](C)C(=O)N[C@@H](Cc1ccccc1)C(=O)N[C@H](C(=O)N[C@H](C(=O)N[C@H](C(=O)NCC(=O)N[C@@H](CCCCN)C(=O)O)[C@@H](C)CC)[C@@H](C)O)C(C)C | / | / | / | .
CCc1nc(SCC(=O)Nc2nc3c(s2)CCCC3)c2ccccc2n1 | . | / | 25.1µM | .
O=[N+]([O-])c1ccc(O)c(N=Cc2sc3ccccc3c2O)c1 | . | 7.9µM | / | .
C/C(N[C@@H]1CSCC1O)=C1/C(=O)CC2[C@@H]1C2(C)C (some centres not stated) | . | / | . | .
Cn1c(CS(=O)Cc2c(Cl)cccc2Cl)nnc1SCc1c(Cl)cccc1Cl (configuration not stated) | . | . | .[10 µM] | .
Oc1ccc2ccccc2c1CNc1cnc2ccccc2c1 | . | ? | . | .
Cc1sc2ncnc(N3CCN(CCOc4ccc(Cl)cc4)CC3)c2c1C | . | 2µM | . | .
CCOc1ccc(S(=O)(=O)Nc2cc(Cl)ccc2O)cc1 | . | 22.4µM | .[10 µM] | .
O=c1c(-c2ccccc2)c1-c1ccccc1 | . | 14.1µM | 11.2µM | .
Cc1ccc(NC(=S)NNc2ncc(C(F)(F)F)cc2Cl)c(C)c1 | . | ? | . | .
CCc1ccccc1NC(=S)N(Cc1ccco1)C(C)c1cccs1 (configuration not stated) | . | 4µM | . | .
Cc1ccc(C)c(N(CC(=O)NC2CCCC2)C(=O)c2oc(C(C)(C)C)cc2C)c1 | . | 25µM | .[10 µM] | .
Cc1cc(C)cc(NC(=O)CSc2nnc(-c3ccccc3C)o2)c1 | . | . | . | .
CC1CN(S(=O)(=O)c2ccc(C(=O)Nc3nnc(-c4ccccn4)o3)cc2)CC(C)O1 (configuration not stated) | . | . | . | .
CCC(C)NCCC(=O)Nc1ccc(Cl)c(S(=O)(=O)Nc2ccc(Cl)cc2)c1 (configuration not stated) | . | . | .[10 µM] | .
CC[C@H](C)[C@H](N)C(=O)N[C@H]1CCC(=O)NCC(C(=O)N[C@@H](Cc2ccc(O)cc2)C(=O)N[C@@H](CCCNC(=N)N)C(=O)N[C@@H](CC(C)C)C(=O)N[C@@H](CCCNC(=N)N)C(=O)N[C@@H](Cc2ccc(O)cc2)C(N)=O)NC(=O)[C@@H]2CCCN2C(=O)[C@@H](NC(=O)[C@@H](N)[C@@H](C)CC)CCC(=O)NCC(C(=O)N[C@@H](Cc2ccc(O)cc2)C(=O)N[C@@H](CCCNC(=N)N)C(=O)N[C@@H](CC(C)C)C(=O)N[C@@H](CCCNC(=N)N)C(=O)N[C@@H](Cc2ccc(O)cc2)C(N)=O)NC(=O)[C@@H]2CCCN2C1=O (some centres not stated) | / | / | / | .
SMILES | GLA inh pH 4.5 | HttQ103 aggreg | HTT ATP protect | aGal spleen mod
O=[N+]([O-])c1ccc(/C=N/Nc2nc(N3CCCCCC3)nc(N3CCCCCC3)n2)o1 | . | 7.08µM | .[10 µM] | .
O=C(c1ccc(C23CC4CC(CC(C4)C2)C3)o1)N1CCOCC1 | . | 5.62µM | . | .
Cc1ccc(N/N=C(\C#N)C(=O)c2ccsc2)cc1 | . | .[9.22 µM] | .[10 µM] | .
O=c1c(Br)c(Br)cnn1-c1ccccc1 | . | 5.62µM | .[10 µM] | .
Cc1ccccc1OCCSCc1nc2ccccc2[nH]1 | . | 3.55µM | .[10 µM] | .
Cc1ccc(C(NC(=O)C(C)C)c2cc([N+](=O)[O-])c3cccnc3c2O)cc1 (configuration not stated) | . | 20µM | .[10 µM] | .
CCCn1c(NC(=O)c2cccc(C)c2C)nc2ccccc21 | . | 6.3µM | . | .
CCOC(=O)C1CCN(C(=O)c2c(C)oc3c2C(=O)c2ccccc2C3=O)CC1 | . | . | / | .
Cc1cc(C)n(-c2ccc3cccc(NS(C)(=O)=O)c3n2)n1 | . | 8.9µM | . | .
Cc1cccc(CNc2cc(-c3cccnc3)ncn2)c1 | . | / | . | .
CC(C)c1cc(NC(=O)c2ccccc2)cc(C(C)C)c1O | . | 11µM | . | .
CCOC(=O)C1=C(N)Oc2ccc(Br)cc2C1C(C#N)C(=O)OCC (configuration not stated) | / | / | . | .
O=C(O)c1ccc(CS(=O)c2cccc(C(F)(F)F)c2)o1 (configuration not stated) | . | 12.6µM | .[0.074 µM] | .
O=S(=O)(Nc1ncccn1)c1ccc(NS(=O)(=O)c2cc(Cl)ccc2Cl)cc1 | . | . | . | .
CC1CCN(C(=O)c2ccc(S(=O)(=O)Cc3cccc(F)c3)c([N+](=O)[O-])c2)CC1 | . | ? | .[10 µM] | .
CCCSc1nsc(NC(=O)C(c2ccccc2)c2ccccc2)n1 | . | 5µM | .[10 µM] | .
CO[C@H]1COC(=O)[C@H](C)COC(=O)[C@H](C)NC(=O)C/C=C\[C@H]1C | / | / | .[10 µM] | .[17.5 µM]
COc1ccc2cc3c(N)nn(C(=O)Cc4c[nH]c5ccccc45)c3nc2c1 | . | 3.2µM | .[10 µM] | .
CCc1c(O)nc(SCC(=O)Nc2ccc(C)cc2)n(C2CCCCC2)c1=O | . | 11µM | .[0.074 µM] | .
COc1ccc(-c2coc3ccc(OC4OC(COC(C)=O)C(OC(C)=O)C(OC(C)=O)C4OC(C)=O)cc3c2=O)cc1 (configuration not stated) | . | / | .[1.9 µM] | .
Cc1cc(C(=O)CSc2nncs2)c(C)n1-c1c(C)n(C)n(-c2ccccc2)c1=O | . | ? | .[10 µM] | .
O=C1N=C(N2CCOCC2)S/C1=C/c1ccc(-c2ccc(F)cc2)o1 | . | .[9.22 µM] | .[10 µM] | .
COc1cccc2[nH]c3c(N4CCC5(CC4)OCCO5)ncnc3c12 | . | .[9.22 µM] | .[10 µM] | .
CC(=O)N[C@@H](CCC(=O)O)C(=O)O | / | . | 2µM | /
CCN(c1ccc(NS(=O)(=O)c2cc(Cl)ccc2Cl)cc1)C(C)C | . | 10µM | .[10 µM] | .
SMILES | GLA inh pH 4.5 | HttQ103 aggreg | HTT ATP protect | aGal spleen mod
COc1ccc(N(C(C)C(=O)N/N=C/c2cc(Br)c(C)o2)S(C)(=O)=O)cc1 (configuration not stated) | . | ? | 0.891µM | .
O=C(Nc1nc(-c2cccs2)c(C(=O)C(F)(F)F)s1)c1ccccc1 | . | 10µM | / | .
COC(=O)C1(C(=O)OC)C[C@H]2CON=C2[C@H]1c1ccccc1 | . | / | . | .
C[n+]1c2n(c3ccccc31)N=C(c1ccccc1)CS2 | . | 10µM | . | .
Cc1nn(-c2ccccc2)c(N)c1Sc1cccc([N+](=O)[O-])c1 | . | . | .[10 µM] | .
CCC(C)NS(=O)(=O)c1ccc(S(=O)(=O)Nc2cc3c(cc2C(C)=O)OCO3)cc1 (configuration not stated) | . | 12.6µM | ? | .
